Bioassay records deposited in PubChem BioAssay by National Center for Advancing Translational Sciences (NCATS).
Pol iota inh = DNA polymerase iota (human) inhibition. Q9UNA4. Pol iota fluorescent replication assay, 10 min. Potency, µM (top dose mostly 115 µM), hits mostly inhibitors. actives 1% (n = 390,000). AID 588590
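Pol iota at 10 nM preincubated 15 min with compounds at room temperature; reaction started with fluorescent substrate, 50 nM final. Fluorescence read kinetically at 0 and 10 min; buffer-only wells as negative control.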
Pol kappa inh-1 = DNA polymerase kappa (human) inhibition; purified Pol kappa, fluorescent DNA synthesis assay, 10 min; actives 0.53% (n = 400,000); Potency, µM (top dose mostly 107 µM), most hits filed as inhibitors
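Kinetic fluorescence screen: compound preincubated 15 min RT with 10 nM enzyme; 50 nM substrate (final) initiates; reads at 0/10 min.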
WRN helicase inh = WRN helicase (human) inhibition; WRN helicase unwinding, fluorescent forked duplex, kinetic; Q14191; actives 0.46% (n = 360,000); AID 651768; Potency, µM (doses to about 114 µM), usual class: inhibitors; further: nearly all actives have a fitted effect of over 55% in size
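Enzyme (20 nM final) and test compound sit together 15 min at room temperature before substrate addition. Substrate is a single-forked duplex oligonucleotide (100 nM) labelled with fluorophore and quencher, with 2 mM ATP; helicase unwinding raises red fluorescence, read kinetically.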
L3MBTL1 inh = blocks human L3MBTL1. Q9Y468. AlphaScreen L3MBTL1–H3K9me1 peptide binding. Potency, µM (doses to about 57.1 µM), hits mostly inhibitors. actives 0.66% (n = 230,000). AID 485360; further: nearly all actives have a fitted effect of over 60% in size
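AlphaScreen proximity signal between nickel-chelate acceptor and streptavidin donor beads (final 10 ug/mL) reports binding of 50 nM L3MBTL1 to 75 nM biotin-H3 K9me1 peptide; complex incubated with compounds 30 min at room temperature; cefsulodin titration as control.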
Pol eta inh-1 = DNA polymerase eta (human) inhibition; Q9Y253; recombinant Pol eta, fluorescent DNA replication assay; Potency, µM (titrated, usually from 114 µM), most hits filed as inhibitors; actives 1.2% (n = 390,000)
Target sequence (Q9Y253 whole entry, looked up): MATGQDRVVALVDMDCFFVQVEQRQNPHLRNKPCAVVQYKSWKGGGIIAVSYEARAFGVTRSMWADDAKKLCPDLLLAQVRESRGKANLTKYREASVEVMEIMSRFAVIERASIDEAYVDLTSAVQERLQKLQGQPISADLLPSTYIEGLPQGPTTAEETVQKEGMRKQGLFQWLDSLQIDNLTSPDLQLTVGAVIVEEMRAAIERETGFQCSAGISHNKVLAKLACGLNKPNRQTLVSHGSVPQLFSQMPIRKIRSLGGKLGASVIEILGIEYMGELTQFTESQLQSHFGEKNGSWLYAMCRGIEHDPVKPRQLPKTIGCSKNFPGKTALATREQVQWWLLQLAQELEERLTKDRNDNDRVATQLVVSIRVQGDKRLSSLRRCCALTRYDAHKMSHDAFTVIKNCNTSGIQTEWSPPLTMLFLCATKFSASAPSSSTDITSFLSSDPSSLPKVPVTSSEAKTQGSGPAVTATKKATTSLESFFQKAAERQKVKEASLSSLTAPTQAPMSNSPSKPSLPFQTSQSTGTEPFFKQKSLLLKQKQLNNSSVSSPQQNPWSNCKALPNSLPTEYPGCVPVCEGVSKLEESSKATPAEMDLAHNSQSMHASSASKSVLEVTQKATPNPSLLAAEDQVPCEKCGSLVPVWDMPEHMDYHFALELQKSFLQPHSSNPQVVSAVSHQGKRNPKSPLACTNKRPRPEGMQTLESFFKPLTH
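Pol eta at 10 nM preincubated with compounds 15 min at room temperature; reaction started with fluorescent substrate (50 nM final) and read kinetically at 0 and 10 min.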
Pol beta inh = DNA polymerase beta (human) inhibition; P06746; Pol beta primer extension/strand displacement, fluorescence kinetic; Potency, µM (doses to about 114 µM), actives largely listed as inhibitors; actives 1.3% (n = 340,000)
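Pol beta (10 nM) was preincubated with compound for 15 min at room temperature. The reaction was then started with 50 nM substrate and read immediately and after a further 10 min at room temperature.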
POLI cherry-pick = Inhibitors of human DNA polymerase iota, confirmation | actives 77% (n = 1,500) | Potency, µM, hits mostly inhibitors | Pol iota primer extension, TAMRA/BHQ fluorescence | shares compounds with Pol kappa inh-1
Pol kappa inh-2 = Pol kappa (human) inhibition, cherry-pick confirmation; shares compounds with Pol eta inh-1; purified Pol-kappa, fluorescent strand-displacement substrate; Potency, µM, usual class: inhibitors; actives 76% (n = 920)
Pol eta inh-2 = Pol eta (human) inhibition, cherry-pick confirmation; shares compounds with Pol eta inh-1; Pol eta primer extension, TAMRA/BHQ fluorescence, 10 min; Potency, µM, hits mostly inhibitors; actives 64% (n = 2,600)
Each line names hits and unclear results; the compound was inactive in the other large screens (follow-up assays come after a bar, where shown). Only some compounds are listed: those with a hit (about 2.5% of all), similar ones and a draw of the others. The call rests on the fitted dose curve; in most records, active means well fitted curve in the direction sought with a large enough effect; inconclusive means small, poorly fitted or top-dose-only effect, or another doubt; inactive means no such curve, though single readings can be large; an effect the other way counts as inactive or inconclusive.

N#Cc1ccccc1NC(=O)COC(=O)CCc1ccccc1	none (no result: L3MBTL1 inh)
COc1ccc2c(=O)c3c(=O)n(Cc4ccco4)c(-c4ccco4)nc3oc2c1	Pol iota inh 20µM, Pol kappa inh-1 71µM, WRN helicase inh 45µM, Pol eta inh-1 35µM, Pol beta inh inconclusive (no result: L3MBTL1 inh) | POLI cherry-pick 67 | Pol eta inh-2 43
Cc1ccc(/C=C2\SC(=S)N(Cc3ccccc3)C2=O)o1	none
CCn1cc(C(=O)NC(C)c2ccccc2)c(=O)c2cc(S(=O)(=O)N3CCc4ccccc4C3)ccc21 (stereo not given)	none (no result: WRN helicase inh, L3MBTL1 inh)
O=C(O)CN1C(=O)/C(=C\c2cc([N+](=O)[O-])ccc2OCc2ccccc2Cl)SC1=S	Pol iota inh 28µM, Pol kappa inh-1 inconclusive, WRN helicase inh 45µM, Pol eta inh-1 22µM, Pol beta inh 40µM (no result: L3MBTL1 inh) | POLI cherry-pick inconclusive | Pol eta inh-2 inconclusive
CCc1c(C)nc(SCC(=O)N2CCCCC2C)[nH]c1=O (stereo not given)	none
Cc1ccc(CN2C(=O)N/C(=C\c3ccc(-c4ccc(C(=O)O)cc4C)o3)C2=O)cc1	Pol kappa inh-1 79µM, WRN helicase inh inconclusive, L3MBTL1 inh inconclusive, Pol eta inh-1 18µM, Pol beta inh 20µM | POLI cherry-pick 21 | Pol eta inh-2 27
Cc1cc(C)c(S(=O)(=O)N2CCN(C(=O)c3c(C)noc3C)CC2)c(C)c1	Pol eta inh-1 inconclusive (no result: Pol beta inh)
CC1=C(C(=O)Nc2ccccc2C)C(c2ccc[nH]2)n2ncnc2N1 (stereo not given)	Pol iota inh 22.4µM, Pol kappa inh-1 31.6µM, Pol eta inh-1 8.91µM, Pol beta inh 39.8µM (no result: WRN helicase inh, L3MBTL1 inh) | POLI cherry-pick 21.2 | Pol eta inh-2 30.1
CCNc1nc(NCC)n2c(SCC(=O)Nc3ccccc3Cl)nnc2n1	none (no result: Pol beta inh)
Cc1cnc(C(=O)OCc2nc3ccsc3c(=O)[nH]2)cn1	Pol iota inh 16µM, Pol kappa inh-1 79µM, WRN helicase inh 50µM, L3MBTL1 inh inconclusive, Pol eta inh-1 10µM (no result: Pol beta inh) | POLI cherry-pick 27 | Pol eta inh-2 21
Cn1nccc1NC(=O)COCC(=O)O	none
Cc1ccc(S(=O)(=O)NCC(=O)NCC2COc3ccccc3O2)cc1C (stereo not given)	none (no result: Pol beta inh)
Nc1cc(-c2ccccc2)nn1S(=O)(=O)c1ccc(Br)cc1	none (no result: L3MBTL1 inh)
N=C1/C(=C\c2ccc(-c3cccc(C(=O)O)c3)o2)C(=O)N=C2SC=C(c3ccccc3)N12	Pol iota inh 20µM, Pol kappa inh-1 39.8µM, WRN helicase inh 39.8µM, L3MBTL1 inh 22.4µM, Pol eta inh-1 8.91µM, Pol beta inh 20µM | POLI cherry-pick 29.9 | Pol eta inh-2 9.53
O=P(c1ccccc1)(c1ccccc1)c1cc(S(=O)(=O)O)ccc1O	Pol iota inh 25.1µM, Pol kappa inh-1 inconclusive, Pol eta inh-1 20µM, Pol beta inh 10µM (no result: L3MBTL1 inh) | POLI cherry-pick 23.8 | Pol kappa inh-2 42.3 | Pol eta inh-2 60.1
COc1cc(/C=N\NC(=O)c2ccc(=O)[nH]n2)cc(OC)c1OC	Pol iota inh 16µM, Pol kappa inh-1 50µM, Pol eta inh-1 inconclusive, Pol beta inh 13µM | POLI cherry-pick 30 | Pol eta inh-2 48
CC1=C(C#N)c2nc(N)c(C#N)c(C)c2/C1=C\c1ccc(OCC(=O)O)c(Cl)c1	Pol iota inh inconclusive, Pol kappa inh-1 79µM, WRN helicase inh inconclusive, L3MBTL1 inh inconclusive, Pol eta inh-1 7.9µM | POLI cherry-pick 47 | Pol kappa inh-2 19 | Pol eta inh-2 19
